POLK inh – DNA polymerase kappa (human) inhibition. purified Pol kappa, fluorescent DNA synthesis assay, 10 min. Potency, µM (top dose mostly 107 µM), usual class: inhibitors. 0.53% of 400,000 active
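Enzyme at 10 nM met test compounds for 15 min at room temperature. Substrate addition (50 nM final) began the reaction, which was monitored by fluorescence at 0 and 10 min.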
PI5P4K alpha inh – blocks human PI5P4K alpha kinase activity | 1.2% of 330,000 active | max response, % | PI5P4Kalpha enzyme, ADP-Glo luminescence, 60 min; stronger effect = lower value | P48426; active = max response of -50% or lower; inconclusive = between -30% and -50%; inactive = -30% or higher; note: value at the top dose of about 77 µM
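Luminescence from ADP-Glo served as readout of PI5P4Kalpha activity in a qHTS format. Reaction: enzyme, substrate, compound, ATP at 5 microM final, 60 min at RT.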
PI4K2A block – PI4K2A (human) kinase inhibition. 0.13% of 420,000 active. Q9BTU6. AID 1346378. activity change, negative = inhibition, % at 76.9 µM. purified PI4K2A, ADP-Glo luminescence, 1 h; stronger effect = lower value; in the data active = activity change below about -50%; inconclusive = mostly about -30% to -49%
Target sequence (Q9BTU6 whole entry, looked up): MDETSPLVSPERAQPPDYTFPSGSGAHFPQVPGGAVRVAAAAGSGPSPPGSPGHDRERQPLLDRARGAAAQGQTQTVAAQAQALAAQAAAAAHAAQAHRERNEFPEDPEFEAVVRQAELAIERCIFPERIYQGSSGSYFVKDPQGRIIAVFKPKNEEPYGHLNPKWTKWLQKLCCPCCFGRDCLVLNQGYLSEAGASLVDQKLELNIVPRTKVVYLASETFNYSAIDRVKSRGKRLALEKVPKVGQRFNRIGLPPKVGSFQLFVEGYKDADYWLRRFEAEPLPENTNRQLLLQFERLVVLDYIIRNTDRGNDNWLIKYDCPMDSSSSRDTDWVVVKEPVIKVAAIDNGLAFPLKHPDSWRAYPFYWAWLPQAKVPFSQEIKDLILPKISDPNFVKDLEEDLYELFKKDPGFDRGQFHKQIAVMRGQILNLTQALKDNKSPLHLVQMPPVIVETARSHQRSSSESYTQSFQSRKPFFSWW
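PI4K2A activity was measured by ADP-Glo luminescence: enzyme (4 ug/mL stock) and phosphatidylinositol (1.2 mM stock) in Tris pH 7.5/MgCl2/EGTA/Triton X-100 buffer were reacted with ATP (300 microM stock) for one hour at ambient temperature.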
POLB inh – blocks human DNA polymerase beta activity. Pol beta primer extension/strand displacement, fluorescence kinetic. Potency, µM (top dose mostly 114 µM), most hits filed as inhibitors. P06746. 1.3% of 340,000 active
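Values derive from four-parameter Hill fits of normalized kinetic data: reads at 0 and 10 min following addition of 50 nM substrate to 10 nM Pol beta preincubated 15 min with compound.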
Pol iota inh – inhibitors of human DNA polymerase iota. Q9UNA4. Pol iota fluorescent replication assay, 10 min. Potency, µM (titrated, usually from 115 µM), hits mostly inhibitors. 1% of 390,000 active
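Fluorescent replication assay read twice, at 0 min and 10 min after adding 50 nM (final) substrate. Enzyme (10 nM) and compounds were first incubated 15 min at room temperature; enzyme-free buffer wells were negative controls.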
POLH inh – blocks human DNA polymerase eta activity; 1.2% of 390,000 active; Potency, µM (top dose mostly 114 µM), usual class: inhibitors; Q9Y253; AID 588591; recombinant Pol eta, fluorescent DNA replication assay
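Fluorescent replication assay: 50 nM final substrate added after a 15 min room-temperature compound preincubation with 10 nM enzyme. Signal taken at 0 min and again at 10 min.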
Each line names hits and unclear results; the compound was inactive in the other large screens; ! = a repeat was not active. This is a sample that favours compounds with a hit; in the whole collection about 2.8% have one here. Unless noted, calls come from the whole dose curve; as a rule, active = well fitted inhibition curve with a large enough effect; inconclusive = small, poorly fitted or top-dose-only effect, or another doubt; inactive = no such curve, though single readings can be large or run the other way.

COC(=O)c1[nH]c(=O)c2ccccc2c1O	Pol iota inh 22µM
CN=c1sc2c(n1C)C(=O)c1ccccc1C2=O	Pol iota inh inconclusive, POLH inh 79.4µM (no result: POLB inh)
CCN(CC(=O)NC1CCS(=O)(=O)C1)S(=O)(=O)c1ccc(Br)cc1 (stereo not drawn)	none (no result: POLB inh)
Oc1ccc(/C=C/c2cc(O)cc(O)c2)cc1	POLK inh 14µM!, POLB inh inconclusive, Pol iota inh inconclusive
CNC(=O)c1ccccc1Sc1ccc2c(/C=C/c3ccccn3)n[nH]c2c1	none (no result: POLK inh, PI5P4K alpha inh, POLB inh, Pol iota inh, POLH inh)
O=C1NC(=S)S/C1=C\c1ccc2ccccc2c1	PI5P4K alpha inh -62
O=c1c2c(-c3ccc(Cl)cc3)csc2ncn1/N=C/c1cccc([N+](=O)[O-])c1O	PI5P4K alpha inh -71
CC[C@H](C)[C@H](NC(=O)[C@H](Cc1ccc(O)cc1)NC(=O)[C@H](Cc1cnc[nH]1)NC(=O)[C@H](CCCNC(=N)N)NC(=O)[C@H](CC(C)C)NC(=O)[C@H](C)NC(=O)[C@H](CO)NC(=O)[C@H](Cc1ccc(O)cc1)NC(=O)[C@H](Cc1ccc(O)cc1)NC(=O)[C@H](CCCNC(=N)N)NC(=O)[C@H](C)NC(=O)[C@H](CCSC)NC(=O)[C@H](CC(=O)O)NC(=O)[C@H](CCC(=O)O)NC(=O)[C@H](C)NC(=O)[C@@H]1CCCN1)C(=O)N[C@@H](CC(N)=O)C(=O)N[C@@H](CC(C)C)C(=O)N[C@H](C(=O)N[C@H](C(=O)N[C@@H](CCCNC(=N)N)C(=O)N[C@@H](CCC(N)=O)C(=O)N[C@@H](CCCNC(=N)N)C(=O)N[C@@H](Cc1ccc(O)cc1)C(N)=O)[C@@H](C)O)[C@@H](C)CC	none (no result: PI5P4K alpha inh, PI4K2A block, POLB inh, Pol iota inh, POLH inh)
CC(=O)c1ccc2c(c1)C1C=CCC1C(c1ccc(S(=O)(=O)N3CCOCC3)cc1)N2 (stereo not drawn)	PI5P4K alpha inh -64.5, POLH inh inconclusive
Cc1ccc(-n2nc(-c3ccco3)cc2C(=O)O)cc1	POLK inh inconclusive, PI5P4K alpha inh -51.5, POLB inh inconclusive, Pol iota inh 17.8µM, POLH inh 14.1µM
COC(=O)c1[nH]c(=O)c2ccccc2c1OCc1ccccc1	PI5P4K alpha inh inconclusive
Cc1nnc(N/N=C/c2ccccc2O)n1N	Pol iota inh 14µM
CCCCOCCCNC(=O)C[C@H]1C[C@@]2(C(=O)OC)C(=C[C@H](C(C)(C)C)O[C@@H]2C)N(Cc2ccco2)C1=O	none (no result: POLK inh, PI5P4K alpha inh, POLB inh, Pol iota inh, POLH inh)
Cc1ccc(NC(=S)NC(=O)/C=C/c2ccco2)c(O)c1	POLK inh inconclusive, PI5P4K alpha inh -53.8, POLB inh 17.8µM, Pol iota inh inconclusive, POLH inh inconclusive
CCOc1ccc(NC(=O)CCC(=O)NNC(=O)COc2ccc(C)cc2Br)cc1	POLB inh inconclusive, Pol iota inh 70.8µM
O=C(COc1ccccc1[N+](=O)[O-])OCC(=O)c1ccc(Br)s1	PI5P4K alpha inh inconclusive, POLH inh 79µM (no result: POLB inh)
CCOC(=O)C(=O)CCCCCCl	none (no result: POLK inh, PI5P4K alpha inh, POLB inh, Pol iota inh, POLH inh)
O=C(OCc1cn([C@H]2CN(C(=O)c3cccs3)[C@@H](c3ccc(Cl)cc3)C[C@@H]2O)nn1)c1ccccc1	none (no result: POLK inh, POLB inh, Pol iota inh)
c1ccc(Cn2ccc3ccc(-c4ccc5ccn(Cc6cccc(-c7cccs7)c6)c5c4)cc32)cc1	none (no result: POLK inh, PI5P4K alpha inh, POLB inh, Pol iota inh, POLH inh)
O=C1NC(=S)SC1=Cc1ccc(Cl)cc1	PI5P4K alpha inh -51, Pol iota inh inconclusive (no result: POLB inh)
CC(=O)/C=C/C=C1/C2CCC(C2)C1(C)C (stereo not drawn)	none (no result: POLK inh, PI5P4K alpha inh, POLB inh, Pol iota inh, POLH inh)
O=C1NC(c2ccccn2)Nc2sc3c(c21)CCC3 (stereo not drawn)	Pol iota inh inconclusive, POLH inh inconclusive
COC(=O)c1ccc(NC(=O)c2nc(S(=O)(=O)Cc3ccccc3F)ncc2Cl)cc1	Pol iota inh inconclusive (no result: PI5P4K alpha inh, PI4K2A block, POLB inh, POLH inh)
Cc1ccc(OCC(=O)Nc2cc(NC(=O)COc3ccc(C)c(C)c3)cc(C(=O)O)c2)cc1C	POLB inh 50.1µM, POLH inh inconclusive
C/C=C(/C)C(=O)Nc1cccc(C2=NOC3(C2)C[C@H](C(N)=O)N(C(=O)Cc2ccc([N+](=O)[O-])cc2)C3)c1 (stereo partly drawn)	none
O=C1c2cccc3c(O)ccc(c23)C(=O)N1Cc1ccccc1	PI5P4K alpha inh -63, Pol iota inh inconclusive, POLH inh inconclusive
CC1(C(=O)Nc2cnc3ccccc3c2)CCN1C(=O)CCc1ccccc1 (stereo not drawn)	none (no result: POLK inh, POLB inh, Pol iota inh, POLH inh)
Cc1ccc(OCC(=O)c2cc(C)c(C)cc2C)c([N+](=O)[O-])n1	Pol iota inh inconclusive, POLH inh inconclusive
COc1ccc(-c2nc3ccc(NS(C)(=O)=O)cc3o2)cc1	none (no result: PI5P4K alpha inh, POLH inh)
O=c1[nH]c(=S)[nH]cc1S(=O)(=O)c1cccc(Cl)c1	PI5P4K alpha inh -57.3
O=c1[nH]c(=S)[nH]cc1Oc1ccc(Cl)cc1	none (no result: POLB inh)
Cn1cccc1-c1cc2n(n1)CCC(=O)N2CCCC(=O)NCc1ccc(F)cc1	none (no result: PI5P4K alpha inh)
C[C@H]1O[C@H](O[C@H]2[C@H](O)[C@@H](O)[C@@H](O[C@H]3[C@H](O)[C@@H](O)[C@H](O)O[C@@H]3CO)O[C@@H]2CO)[C@H](O)[C@@H](O)[C@@H]1N[C@H]1C=C(CO)[C@@H](O)[C@H](O)[C@H]1O	none (no result: POLK inh, PI5P4K alpha inh, POLB inh, Pol iota inh, POLH inh)
COC(=O)C1=C(C)N(CCc2ccccc2)C(=O)/C1=C\c1ccco1	none
O=C(CS(=O)Cc1ccco1)NC/C=C\COc1cc(CN2CCCCC2)ccn1 (stereo not drawn)	none (no result: POLK inh, PI5P4K alpha inh, POLB inh, Pol iota inh, POLH inh)
CCN1CCN(c2cc(N3CCN(C(=O)c4ccco4)CC3)c3c4c(onc24)-c2ccccc2C3=O)CC1	Pol iota inh 28.2µM
CCOc1ccccc1NC(=O)CSc1nc2nc(-c3cccs3)cc(C(F)(F)F)c2c(=O)[nH]1	PI5P4K alpha inh inconclusive, POLB inh inconclusive, Pol iota inh inconclusive, POLH inh 79µM
Cc1ccc(-c2nc(-c3cc4cccc(OCc5cccc(F)c5)c4oc3=O)no2)cc1	POLB inh 35µM, POLH inh 35µM (no result: PI5P4K alpha inh)
CCCCCCCCCCCCCCCC[N+](C)(C)Cc1ccccc1	none (no result: PI5P4K alpha inh, POLB inh, Pol iota inh, POLH inh)
CCCC[C@@H]1CCCO[C@@](C(=O)NCCOC)(C(F)(F)F)C1	none (no result: PI5P4K alpha inh, PI4K2A block, POLB inh, POLH inh)
Cc1c(C(=O)OC(C)C)sc(NC(=O)C2c3ccccc3Oc3ccccc32)c1C(=O)OC(C)C	POLK inh inconclusive, POLB inh inconclusive, Pol iota inh 89.1µM (no result: PI5P4K alpha inh)

Assay outcomes as filed in PubChem BioAssay.
